Data reported in PubChem BioAssay (EPA / NIEHS).
Results filed as inconclusive are left out. The source made the active and inactive calls. Rule for the calls, unless noted: active = hit-call score of the fitted dose curve at least 0.9, where 1 is the maximum; inconclusive = response in the unintended direction; inactive = score below 0.9.

Legend:
[1] = molecular target: Agonist Androgen Response Element (ARE), AR (gene 367) (UniProt P10275); test: OT_AR_ARELUC_AG_1440: Odyssey Thera (OT) 24-hour CHO-K1 Luciferase Assay for Agonist Androgen Response Element (ARE) (AID 2283379)
How it was run: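 CHO-K1 cells carrying an ARE-driven luciferase reporter were exposed to compounds for 24 h. Luminescence was then read after adding a D-luciferin/ATP mix, and activity was scored as a gain in signal over DMSO vehicle.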

[2] = molecular target: Estrogen receptor beta (Homo sapiens) (UniProt Q92731); test: OT_ER_ERbERb_1440: Odyssey Thera (OT) 24-hour HEK293T Protein-Complementation Assay for Estrogen Receptor-beta/-beta Homodimer (AID 2283380);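 note: scored as signal increase over DMSO baseline for both agonists and antagonists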
How it was run: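 HEK293T cells stably expressing ER beta LBD (aa 310-547) homodimer fragment-complementation reporter, dosed 24 h. Cells formaldehyde-fixed, Draq5-stained; gain in nuclear (agonist) or nuclear plus cytoplasmic (antagonist) fluorescence versus DMSO read by laser scanning cytometry.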

[3] = molecular target: Bile acid receptor (Homo sapiens) (UniProt Q96RI1); test: OT_FXR_FXRSRC1_0480: Odyssey Thera (OT) 8-hour HEK293T Protein-Complementation Assay for Farnesoid X receptor/SRC-1 Co-activator (AID 2283383)
How it was run: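 Co-activator recruitment to FXR was measured in living HEK293T cells, where interaction of the two fused partners restored an active fluorescent reporter. Signal gain after 8 h treatment was referenced to DMSO.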

[4] = molecular target: Bile acid receptor (Homo sapiens) (UniProt Q96RI1); test: OT_FXR_FXRSRC1_1440: Odyssey Thera (OT) 24-hour HEK293T Protein-Complementation Assay for Farnesoid X receptor/SRC-1 Co-activator (AID 2283384)
How it was run: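 Cell-based binding reporter: interaction of FXR with SRC-1 brings reporter fragments together, giving a fluorescence signal read 24 h after dosing of HEK293T cells.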

[5] = molecular target: human Norepinephrine Transporter (NET), SLC6A2 (gene 6530) (UniProt P23975); test: NVS_TR_hNET: NovaScreen (NVS) Transporter Assay for human Norepinephrine Transporter (NET) (AID 2283377);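 for AC50: displacement of radioligand from human NET seen as loss of scintillation signal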
How it was run: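 Cell-free radioligand binding using CHO-derived membrane protein expressing human NET, read by filter scintillation counting 1 h after dosing; loss of signal vs DMSO. Initial duplicate screen at 25 uM, actives retested in concentration series.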

[6] = molecular target: Estrogen receptor (Homo sapiens) (UniProt P03372); test: OT_ERa_GFPERaERE_0480: Odyssey Thera (OT) 8-hour HeLa Transcription Induction Assay for Estrogen Receptor (AID 2283381; active = hit-call score of the fitted dose curve at least 0.9, where 1 is the maximum; inactive = score below 0.9)
How it was run: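 Cells (HeLa) receive compound; after 8 h, reporter fluorescence is imaged and quantified by high-content analysis. Gain-of-signal relative to DMSO gives the endpoint.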

[7] = molecular target: Estrogen receptor (Homo sapiens) (UniProt P03372); test: OT_ERa_GFPERaERE_0120: Odyssey Thera (OT) 2-hour HeLa Transcription Induction Assay for Estrogen Receptor (AID 2283382)
How it was run: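 Measures ESR1 pathway reporter gain-of-signal in HeLa cells after a 2-hour treatment, detected as fluorescent protein induction by microscopy, DMSO as baseline.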

Estrogen receptor beta (Homo sapiens), sequence (Q92731 whole entry, looked up, the tested form may be a part): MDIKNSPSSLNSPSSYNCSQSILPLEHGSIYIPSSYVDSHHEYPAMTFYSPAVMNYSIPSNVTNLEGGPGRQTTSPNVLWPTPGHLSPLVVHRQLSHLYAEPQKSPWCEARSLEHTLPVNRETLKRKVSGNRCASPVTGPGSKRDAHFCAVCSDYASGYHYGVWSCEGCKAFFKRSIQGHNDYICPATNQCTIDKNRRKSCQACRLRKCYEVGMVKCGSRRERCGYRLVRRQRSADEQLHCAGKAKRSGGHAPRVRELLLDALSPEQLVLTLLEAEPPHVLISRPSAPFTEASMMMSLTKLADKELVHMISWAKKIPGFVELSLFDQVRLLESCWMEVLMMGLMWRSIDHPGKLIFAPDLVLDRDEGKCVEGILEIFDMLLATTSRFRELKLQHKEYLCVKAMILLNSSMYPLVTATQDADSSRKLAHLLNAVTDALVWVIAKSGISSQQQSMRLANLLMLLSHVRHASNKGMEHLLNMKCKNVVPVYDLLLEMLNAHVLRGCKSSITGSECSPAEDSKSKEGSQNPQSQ
Bile acid receptor (Homo sapiens), sequence (Q96RI1 whole entry, looked up, the tested form may be a part): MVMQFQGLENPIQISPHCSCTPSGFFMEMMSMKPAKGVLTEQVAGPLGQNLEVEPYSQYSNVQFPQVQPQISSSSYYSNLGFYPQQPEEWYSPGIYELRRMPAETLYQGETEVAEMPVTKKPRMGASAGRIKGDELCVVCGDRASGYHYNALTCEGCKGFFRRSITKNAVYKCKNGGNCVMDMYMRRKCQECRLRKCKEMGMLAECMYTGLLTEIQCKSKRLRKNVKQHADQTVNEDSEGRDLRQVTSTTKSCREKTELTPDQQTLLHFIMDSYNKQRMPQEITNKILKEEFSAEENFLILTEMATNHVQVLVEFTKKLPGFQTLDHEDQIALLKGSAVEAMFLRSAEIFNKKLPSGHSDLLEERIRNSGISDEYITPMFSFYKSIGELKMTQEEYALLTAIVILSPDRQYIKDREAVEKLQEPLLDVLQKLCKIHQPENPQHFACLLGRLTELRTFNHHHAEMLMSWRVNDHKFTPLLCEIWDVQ
Estrogen receptor (Homo sapiens), sequence (P03372 whole entry, looked up): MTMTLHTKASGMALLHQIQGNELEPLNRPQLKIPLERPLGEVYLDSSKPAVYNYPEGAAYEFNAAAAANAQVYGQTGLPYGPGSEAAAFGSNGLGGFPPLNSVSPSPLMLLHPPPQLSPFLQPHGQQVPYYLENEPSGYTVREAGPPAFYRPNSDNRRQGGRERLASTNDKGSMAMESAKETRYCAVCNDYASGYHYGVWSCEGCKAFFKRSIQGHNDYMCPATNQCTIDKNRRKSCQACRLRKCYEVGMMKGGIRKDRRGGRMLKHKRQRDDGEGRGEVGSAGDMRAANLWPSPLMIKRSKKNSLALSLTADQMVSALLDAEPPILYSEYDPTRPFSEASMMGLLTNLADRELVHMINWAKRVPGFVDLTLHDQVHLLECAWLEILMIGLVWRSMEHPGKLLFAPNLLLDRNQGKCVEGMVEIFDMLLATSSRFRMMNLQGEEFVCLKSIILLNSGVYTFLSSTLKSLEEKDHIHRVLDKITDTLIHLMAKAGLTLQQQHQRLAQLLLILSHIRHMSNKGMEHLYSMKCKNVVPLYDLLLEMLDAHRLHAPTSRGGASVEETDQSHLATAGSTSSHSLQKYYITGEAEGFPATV
Agonist Androgen Response Element (ARE), AR (gene 367), sequence (P10275 whole entry, looked up): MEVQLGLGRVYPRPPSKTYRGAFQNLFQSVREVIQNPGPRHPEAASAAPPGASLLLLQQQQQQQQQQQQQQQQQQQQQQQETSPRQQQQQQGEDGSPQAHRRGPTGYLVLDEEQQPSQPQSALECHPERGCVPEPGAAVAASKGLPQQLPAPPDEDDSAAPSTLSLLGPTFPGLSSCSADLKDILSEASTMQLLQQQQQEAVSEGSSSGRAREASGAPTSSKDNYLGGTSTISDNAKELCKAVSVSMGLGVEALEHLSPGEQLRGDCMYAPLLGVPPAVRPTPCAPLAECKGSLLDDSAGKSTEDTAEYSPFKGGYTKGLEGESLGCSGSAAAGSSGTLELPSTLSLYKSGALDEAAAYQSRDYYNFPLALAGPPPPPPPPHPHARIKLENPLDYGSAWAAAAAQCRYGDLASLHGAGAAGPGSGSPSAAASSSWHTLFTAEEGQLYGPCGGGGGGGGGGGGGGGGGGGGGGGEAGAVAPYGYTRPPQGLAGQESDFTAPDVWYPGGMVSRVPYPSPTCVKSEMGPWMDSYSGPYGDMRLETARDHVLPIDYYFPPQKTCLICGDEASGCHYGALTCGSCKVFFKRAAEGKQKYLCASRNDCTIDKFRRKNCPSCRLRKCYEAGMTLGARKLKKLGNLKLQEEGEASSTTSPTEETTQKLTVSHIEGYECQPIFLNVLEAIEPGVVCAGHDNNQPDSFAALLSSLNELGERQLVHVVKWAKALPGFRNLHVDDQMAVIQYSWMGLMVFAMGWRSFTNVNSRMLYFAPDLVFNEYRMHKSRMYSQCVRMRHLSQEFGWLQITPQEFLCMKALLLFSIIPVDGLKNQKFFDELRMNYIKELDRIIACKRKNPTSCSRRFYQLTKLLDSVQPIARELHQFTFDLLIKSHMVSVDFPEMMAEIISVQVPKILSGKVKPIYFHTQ
human Norepinephrine Transporter (NET), SLC6A2 (gene 6530), sequence (P23975 whole entry, looked up): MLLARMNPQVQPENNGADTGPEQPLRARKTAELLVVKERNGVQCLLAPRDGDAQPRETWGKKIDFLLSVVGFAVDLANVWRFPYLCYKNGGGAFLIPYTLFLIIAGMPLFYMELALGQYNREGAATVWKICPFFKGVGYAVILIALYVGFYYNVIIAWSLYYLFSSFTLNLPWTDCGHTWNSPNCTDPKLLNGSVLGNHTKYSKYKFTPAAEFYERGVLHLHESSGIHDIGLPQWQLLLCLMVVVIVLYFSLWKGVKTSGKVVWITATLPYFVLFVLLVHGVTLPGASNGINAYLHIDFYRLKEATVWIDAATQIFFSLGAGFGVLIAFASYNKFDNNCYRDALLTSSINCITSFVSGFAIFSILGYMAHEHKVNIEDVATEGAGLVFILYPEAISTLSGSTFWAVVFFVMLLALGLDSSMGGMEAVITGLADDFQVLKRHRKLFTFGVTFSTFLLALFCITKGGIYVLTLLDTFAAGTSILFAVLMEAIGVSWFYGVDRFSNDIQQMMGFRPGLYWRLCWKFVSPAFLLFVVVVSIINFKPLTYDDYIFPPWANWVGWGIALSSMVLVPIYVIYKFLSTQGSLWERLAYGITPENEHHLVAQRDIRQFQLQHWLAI

Question: With CCNc1ccccc1 as the molecule, how does the outcome [1] read?
Answer: inactive

Question: What about the outcome [2] of the same molecule?
Answer: inactive

Question: And the outcome [3]?
Answer: inactive

Question: And the outcome [4]?
Answer: inactive

Question: With CC(C)=CCC/C(C)=C\CO as the molecule, how does the outcome [1] read?
Answer: inactive

Question: What about the outcome [3] of the same molecule?
Answer: inactive

Question: And the outcome [4]?
Answer: inactive

Question: With CC1(C)C(=O)N(Br)C(=O)N1Br as the molecule, how does the outcome [1] read?
Answer: inactive

Question: What about the outcome [2] of the same molecule?
Answer: inactive

Question: And the outcome [3]?
Answer: inactive

Question: And the outcome [4]?
Answer: inactive

Question: With O=C(O)c1cc(N=Nc2ccc(S(=O)(=O)Nc3ccccn3)cc2)ccc1O as the molecule, how does the outcome [2] read?
Answer: inactive

Question: With CC(C)CCCCCCOC(=O)c1ccc(C(=O)OCCCCCCC(C)C)c(C(=O)OCCCCCCC(C)C)c1 as the molecule, how does the outcome [2] read?
Answer: inactive

Question: For Cn1c(=O)cc(Oc2ccc(F)cc2F)c2cnc(NCC(C)(C)O)nc21, which AC50 [5] is on record?
Answer: 4.35 µM (active)

Question: And the outcome [2]?
Answer: inactive

Question: And the outcome [6]?
Answer: inactive

Question: What about the outcome [7] of the same molecule?
Answer: inactive

Question: And the outcome [3]?
Answer: inactive

Question: What about the outcome [4] of the same molecule?
Answer: inactive

Question: Which outcome [2] does the source give for On1ccccc1=S here?
Answer: inactive

Question: With O=C(O)CCN(C1(C(=O)NO)CCCC1)S(=O)(=O)c1ccc(Oc2ccc(F)cc2)cc1 as the molecule, how does the outcome [2] read?
Answer: inactive

Question: CCOCCO was tested. Which outcome [2] did it give?
Answer: inactive

Question: Which results are given for CC(C)=CCCC(C)CCO (centres undefined)?
Answer: outcome [1]: inactive; outcome [2]: inactive; outcome [6]: inactive; outcome [7]: inactive

Question: Clc1nc(Cl)c(Cl)c(Cl)c1Cl was tested. Which outcome [2] did it give?
Answer: inactive

Question: With CC(C)CC(C)(O)C#CC(C)(O)CC(C)C (centres undefined) as the molecule, how does the outcome [2] read?
Answer: inactive

Question: Which results are given for C1N2CN3CN1CN(C2)C3?
Answer: outcome [1]: inactive; outcome [2]: inactive; outcome [3]: inactive; outcome [4]: inactive

Question: Which outcome [5] does the source give for O=C(O)c1cccc(Oc2ccccc2)c1 here?
Answer: inactive

Question: What about the outcome [6] of the same molecule?
Answer: inactive

Question: What about the outcome [7] of the same molecule?
Answer: inactive

Question: CC[C@H]1OC(=O)[C@H](C)[C@@H](O[C@H]2C[C@@](C)(OC)[C@@H](O)[C@H](C)O2)[C@H](C)[C@@H](O[C@@H]2O[C@H](C)C[C@H](N(C)C)[C@H]2O)[C@](C)(O)C[C@@H](C)C(=O)[C@H](C)[C@@H](O)[C@]1(C)O was tested. Which outcome [2] did it give?
Answer: inactive

Question: CC(=O)OC[C@H]1O[C@@](COC(C)=O)(O[C@H]2O[C@H](COC(C)=O)[C@@H](OC(C)=O)[C@H](OC(C)=O)[C@H]2OC(C)=O)[C@@H](OC(C)=O)[C@@H]1OC(C)=O was tested. Which outcome [2] did it give?
Answer: inactive

Question: How did the outcome [2] turn out when NC(=O)NO was run?
Answer: inactive

Question: Which outcome [1] does the source give for CCCCC(CC)COC(=O)c1ccc(C(=O)OCC(CC)CCCC)cc1 (centres undefined) here?
Answer: inactive

Question: And the outcome [3]?
Answer: inactive

Question: Which outcome [2] does the source give for O=C1OC(=O)C2C3C=CC(C3)C12 (centres undefined) here?
Answer: inactive

Question: For CCN(C(=O)c1cc(C)cc(OC[C@H](C)Nc2ccncc2)c1)C(C)C, which outcome [2] is on record?
Answer: inactive

Question: Which outcome [1] does the source give for O=C(O)c1cccc(N(Cc2cccnc2)c2ccc(OC(F)F)c(OC(F)F)c2)c1 here?
Answer: inactive

Question: What about the outcome [2] of the same molecule?
Answer: inactive

Question: How did the outcome [1] turn out when Cc1ccc(O)cc1 was run?
Answer: inactive

Question: What about the outcome [2] of the same molecule?
Answer: inactive

Question: And the outcome [3]?
Answer: inactive

Question: And the outcome [4]?
Answer: inactive

Question: For CN(C)c1ccc(N=NS(=O)(=O)O)cc1, which outcome [1] is on record?
Answer: inactive

Question: How did the outcome [1] turn out when Cc1ccc(N)cc1O was run?
Answer: inactive

Question: And the outcome [2]?
Answer: inactive

Question: What about the outcome [6] of the same molecule?
Answer: inactive

Question: What about the outcome [7] of the same molecule?
Answer: inactive

Question: With CC(C)=CCC/C(C)=C/CO as the molecule, how does the outcome [1] read?
Answer: inactive

Question: And the outcome [3]?
Answer: inactive

Question: What does the source list for CCCCCCCCO?
Answer: outcome [2]: inactive; outcome [6]: inactive; outcome [7]: inactive

Question: What does the source list for CC(C)=CCCC(C)=CC=O?
Answer: outcome [2]: inactive; outcome [6]: inactive; outcome [7]: inactive

Question: CC(O)CN(CCN(CC(C)O)CC(C)O)CC(C)O (centres undefined) was tested. Which outcome [2] did it give?
Answer: inactive

Question: What about the outcome [4] of the same molecule?
Answer: inactive

Question: How did the outcome [2] turn out when Nc1cccc(N)c1 was run?
Answer: inactive

Question: What about the outcome [3] of the same molecule?
Answer: inactive

Question: What about the AC50 [4] of the same molecule?
Answer: 78.8 µM (active)

Question: How did the outcome [6] turn out when CCCCC(CC)COC(=O)CCCCCCCCC(=O)OCC(CC)CCCC (centres undefined) was run?
Answer: inactive

Question: And the outcome [7]?
Answer: inactive

Question: And the outcome [3]?
Answer: inactive

Question: What about the outcome [4] of the same molecule?
Answer: inactive

Question: With COc1ccc(-n2nc(C(F)F)cc2-c2ccc(S(C)=O)cc2)cc1 (centres undefined) as the molecule, how does the outcome [6] read?
Answer: inactive

Question: And the outcome [7]?
Answer: inactive

Question: For Cc1ccc(C)c(O)c1, which outcome [3] is on record?
Answer: inactive

Question: And the outcome [4]?
Answer: inactive

Question: COC(=O)CC(=O)OC was tested. Which outcome [2] did it give?
Answer: inactive

Question: And the outcome [6]?
Answer: inactive

Question: And the outcome [7]?
Answer: inactive

Question: With COC(=O)c1c(Cl)c(Cl)c(C(=O)OC)c(Cl)c1Cl as the molecule, how does the outcome [2] read?
Answer: inactive

Question: And the outcome [6]?
Answer: inactive

Question: And the outcome [7]?
Answer: inactive

Question: What about the AC50 [3] of the same molecule?
Answer: 72.2 µM (active)

Question: And the outcome [4]?
Answer: inactive

Question: Which outcome [2] does the source give for CCOC(=O)CC(CC(=O)OCC)(OC(C)=O)C(=O)OCC here?
Answer: inactive

Question: What about the outcome [3] of the same molecule?
Answer: inactive

Question: What about the outcome [4] of the same molecule?
Answer: inactive

Question: What does the source list for Cn1cnc([N+](=O)[O-])c1Sc1ncnc2nc[nH]c12?
Answer: outcome [2]: inactive; outcome [6]: inactive; outcome [7]: inactive

Question: Which results are given for CCCCCCCCCCCCCCCO?
Answer: outcome [2]: inactive; outcome [3]: inactive

Question: Which results are given for CCOCCOCCOCCO?
Answer: outcome [2]: inactive; outcome [4]: inactive

Question: How did the outcome [2] turn out when C=CC(=C)CCC=C(C)C was run?
Answer: inactive

Question: What about the outcome [6] of the same molecule?
Answer: inactive

Question: And the outcome [7]?
Answer: inactive

Question: Which outcome [2] does the source give for O=P(OC(CCl)CCl)(OC(CCl)CCl)OC(CCl)CCl here?
Answer: inactive

Question: What about the outcome [6] of the same molecule?
Answer: inactive

Question: What about the outcome [7] of the same molecule?
Answer: inactive

Question: How did the AC50 [3] turn out when CC(C)c1cccc(C(C)C)c1N1C(=O)c2ccc(O)cc2C1=O was run?
Answer: 20.7 µM (active)

Question: What about the AC50 [4] of the same molecule?
Answer: 2.63 µM (active)

Question: What does the source list for CC(C)(O)c1coc(S(=O)(=O)NC(=O)Nc2c3c(cc4c2CCC4)CCC3)c1?
Answer: outcome [2]: inactive; outcome [3]: inactive

Question: C=CCCCCCCCCC(=O)O was tested. Which outcome [2] did it give?
Answer: inactive

Question: And the outcome [6]?
Answer: inactive

Question: What about the outcome [7] of the same molecule?
Answer: inactive

Question: For COc1ccc(/C=C/S(=O)(=O)NC(=O)c2ccc(C)cc2Cl)cc1, which outcome [2] is on record?
Answer: inactive

Question: What about the outcome [3] of the same molecule?
Answer: inactive

Question: What about the AC50 [4] of the same molecule?
Answer: 7.84 µM (active)

Question: With C1=CCCC=CCCC=CCC1 as the molecule, how does the outcome [2] read?
Answer: inactive

Question: What about the outcome [3] of the same molecule?
Answer: inactive

Question: And the outcome [4]?
Answer: inactive

Question: Cc1c(-c2cccnc2)c2ccccc2n1CCCCC(=O)O was tested. Which outcome [2] did it give?
Answer: inactive

Question: What about the outcome [3] of the same molecule?
Answer: inactive

Question: And the outcome [4]?
Answer: inactive

Question: Cc1ccc(S(=O)(=O)O)cc1C was tested. Which outcome [6] did it give?
Answer: inactive

Question: And the outcome [7]?
Answer: inactive

Question: O=C(NS(=O)(=O)/C=C/c1ccccc1)c1ccc(F)cc1Cl was tested. Which outcome [2] did it give?
Answer: inactive

Question: What about the outcome [6] of the same molecule?
Answer: inactive

Question: And the outcome [7]?
Answer: inactive
